Common to all, as to format: functional
Assay [1] concerns Plasmodium falciparum. Nature of the assay: GSK_TCMDC: Inhibition of Plasmodium falciparum 3D7 in whole red blood cells, using parasite LDH activity as an index of growth. Test compounds present at 2uM.
For assay [2], the system named is Plasmodium falciparum. Nature of the assay: GSK_TCMDC: Inhibition of Plasmodium falciparum Dd2 in whole red blood cells, using parasite LDH activity as an index of growth. Test compounds present at 2uM.
The subject of the next assay is HepG2. Nature of the assay: GSK_TCMDC: Percent inhibition of human HepG2 cell line. Test compounds present at 10uM.

The Inhibition is the share of the control response that was lost under treatment. Turning to `CC(=O)Nc1ccc(CN2CCC(N(C)c3cc(NC(=O)c4ccc(F)cc4)ccn3)CC2)cc1.O=C(O)C(F)(F)F`, the Inhibition came out at 95% in the assay on Plasmodium falciparum [1], 5% in the assay with Plasmodium falciparum [2] and 0% in the assay on HepG2.

Consider `COCC(=O)N(Cc1ccccc1-c1ccc(CNCCc2ccccc2)cc1)C1CCN(Cc2ccccc2)CC1.O=C(O)C(F)(F)F`, for which the Inhibition came out at 94% in the assay with Plasmodium falciparum [1], 86% in the assay with Plasmodium falciparum [2] and 39% in the assay with HepG2.

For the compound `COC(=O)/C=C/C(=O)N[C@@H]1CC[C@@]2(O)[C@H]3Cc4ccc(O)c5c4[C@@]2(CCN3CC2CC2)[C@H]1O5.Cl`, the figures for the Inhibition in the assay on Plasmodium falciparum [1], with Plasmodium falciparum [2] and with HepG2 were 95%, 66% and 9%, respectively.

As for `CCOc1ccc(CN(CCc2ccc3c(c2)OCO3)Cc2cc(OC)ccc2O)cc1.O=C(O)C(=O)O`, the Inhibition with Plasmodium falciparum [1] stood at 96%; in the assay with Plasmodium falciparum [2], 88%; in the assay on HepG2, 3%.

Consider `O=C(NC1CCC(CN2CCC(c3c[nH]c4ccccc34)CC2)CC1)c1cc2cccc([N+](=O)[O-])c2[nH]1` (configuration not stated), for which the values for the Inhibition with Plasmodium falciparum [1], in the assay with Plasmodium falciparum [2] and with HepG2 were 100%, 100% and 36%, respectively.

For `COc1cccc(CN2CCC(CCOC(c3ccccc3)c3ccc(Cl)cc3)CC2)c1O` (configuration not stated), the Inhibition in the assay with Plasmodium falciparum [1] was found to be 99%; with Plasmodium falciparum [2], 100%; in the assay with HepG2, 22%.

In the case of `CCCN(CC(=O)NCCc1ccccc1)c1ccc(C#N)c2ccccc12.O=C(O)C(F)(F)F`, the Inhibition in the assay with Plasmodium falciparum [1] turned out to be 92%; with Plasmodium falciparum [2], 39%; in the assay on HepG2, 8%.

Take `CC[C@H]1CN2CC[C@H]1C[C@H]2[C@H](O)c1cc(/C=C/c2ccccc2)nc2ccc(OC)cc12`: the Inhibition in the assay on Plasmodium falciparum [1] was found to be 99%; in the assay with Plasmodium falciparum [2], 99%; in the assay with HepG2 it was 16%.

For `O=C(NCCC1CCN(CCc2c[nH]c3ccccc23)CC1)Nc1ccc(Cl)c(Cl)c1`, the Inhibition in the assay on Plasmodium falciparum [1] was determined as 100%; with Plasmodium falciparum [2], 5%; with HepG2, 18%.

Turning to `COc1ccc(O)c(CN2CCN(c3cc(C)ccc3C)CC2)c1`, the values for the Inhibition in the assay on Plasmodium falciparum [1], in the assay on Plasmodium falciparum [2] and in the assay on HepG2 were 90%, 86% and 7%, respectively.

With `Cc1[nH]c2cc(Cl)ccc2c1C1=CCN(CCCCC2(C)C(=O)Nc3ccccc32)CC1` (configuration not stated), the values for the Inhibition in the assay with Plasmodium falciparum [1], in the assay on Plasmodium falciparum [2] and in the assay on HepG2 were 94%, 90% and 0%, respectively.

As for `COc1ccc(OC)c(C(O)CNC(C)C)c1.Cl` (configuration not stated), the Inhibition with Plasmodium falciparum [1] came to 96%; with Plasmodium falciparum [2], 0%; with HepG2, 3%.

Turning to `COc1ccc(CCNCc2ccc3c(C)cc(N)nc3c2)cc1`, the results for the Inhibition in the assay on Plasmodium falciparum [1], in the assay on Plasmodium falciparum [2] and in the assay on HepG2 were 100%, 69% and 12%, respectively.

For the compound `C/C=C1\CN2CC[C@H]1C[C@H]2[C@H](O)c1ccnc2ccc(OC)cc12.O=S(=O)(O)O`, the Inhibition worked out at 99% in the assay on Plasmodium falciparum [1], 61% with Plasmodium falciparum [2] and 0% with HepG2.

`Cc1c2ccncc2c(C)c2c1[nH]c1ccccc12` [ELLIPTECINE]: the results for the Inhibition in the assay on Plasmodium falciparum [1], in the assay on Plasmodium falciparum [2] and with HepG2 were 95%, 97% and 38%, respectively.

Regarding `COc1cc(CC(C)NCC(O)c2cccc(C(F)(F)F)c2)ccc1OCc1ccccc1` (configuration not stated), the Inhibition worked out at 93% with Plasmodium falciparum [1], 71% in the assay with Plasmodium falciparum [2] and 2% in the assay with HepG2.

In the case of `CC1CN=C(Nc2ncc(Cl)cc2Cl)N1.Cl` (configuration not stated), the Inhibition in the assay with Plasmodium falciparum [1] is given as 99%; with Plasmodium falciparum [2], 3%; in the assay on HepG2, 2%.

For the compound `CCN(CC)CCOC(=O)C(OC)(c1ccccc1)c1ccccc1`, the Inhibition came to 97% in the assay with Plasmodium falciparum [1], 6% in the assay with Plasmodium falciparum [2] and 0% in the assay on HepG2.

For the compound `Cc1cc(N)nc2ccc(CNCCc3ccccc3Br)cc12.Cl`, the Inhibition in the assay with Plasmodium falciparum [1] stood at 100%; with Plasmodium falciparum [2], 77%; in the assay on HepG2 it was 28%.

Turning to `Cc1[nH]c2ccccc2c1C1=CCN(CCCCCNC(=O)/C=C/c2ccc(Cl)c(Cl)c2)CC1`, the values for the Inhibition in the assay on Plasmodium falciparum [1], in the assay with Plasmodium falciparum [2] and in the assay with HepG2 were 97%, 89% and 28%, respectively.

Regarding `Br.CC[C@H]1CN2CC[C@H]1C[C@H]2[C@H](O)c1ccnc2ccc(OC)cc12`, the Inhibition was 100% with Plasmodium falciparum [1], 62% in the assay on Plasmodium falciparum [2] and 0% with HepG2.

For the compound `Cc1nc(C)c(-c2ccc(Oc3ccc(OC(F)(F)F)cc3)cc2)c(OC(=O)N(CCNC(C)C)C(C)C)c1Br.Cl`, the Inhibition amounted to 98% with Plasmodium falciparum [1], 97% in the assay on Plasmodium falciparum [2] and 35% with HepG2.

`Cc1cc(N)nc2cc(CNCCc3ccccc3Br)ccc12.Cl`: the Inhibition with Plasmodium falciparum [1] is reported as 100%; in the assay on Plasmodium falciparum [2], 93%; in the assay on HepG2 it was 47%.

Regarding `COc1ccc(CCNCc2ccc3nc(N)c(C)cc3c2)cc1.Cl`, the Inhibition in the assay on Plasmodium falciparum [1] amounted to 100%; in the assay with Plasmodium falciparum [2] it was 15%; with HepG2, 0%.

For `Cl.N=c1c2c(n(Cc3ccc(Cl)cc3Cl)c3c1CCC3)CCCC2`, the Inhibition in the assay with Plasmodium falciparum [1] came to 94%; with Plasmodium falciparum [2], 73%; in the assay with HepG2 it was 0%.

As to `CC(=O)N(Cc1cccc(-c2cccc(CNCc3ccc4c(c3)OCO4)c2)c1)C1CCN(Cc2ccccc2)CC1.O=C(O)C(F)(F)F`, the Inhibition in the assay with Plasmodium falciparum [1] was determined as 95%; in the assay on Plasmodium falciparum [2], 21%; with HepG2, 16%.

Regarding `COc1cc(C=CC(=O)NC2CCC(CN3CCC(c4c[nH]c5ccccc45)CC3)CC2)cc(OC)c1` (configuration not stated), the values for the Inhibition in the assay with Plasmodium falciparum [1], with Plasmodium falciparum [2] and with HepG2 were 100%, 90% and 38%, respectively.

With `CCOc1ccc(-c2nc3cc(-c4nc5cc(N6CCN(C)CC6)ccc5[nH]4)ccc3[nH]2)cc1.Cl.O`, the values for the Inhibition with Plasmodium falciparum [1], in the assay on Plasmodium falciparum [2] and with HepG2 were 100%, 99% and 16%, respectively.

As to `O=C(NC1CCC(CN2CCC(c3c[nH]c4ccccc34)CC2)CC1)c1cnn(-c2ccccc2)c1-c1ccccc1Cl` (configuration not stated), the figures for the Inhibition with Plasmodium falciparum [1], in the assay on Plasmodium falciparum [2] and in the assay with HepG2 were 95%, 11% and 66%, respectively.

These data come from ChEMBL document CHEMBL1157539, “Thousands of chemical starting points for antimalarial lead identification” (Nature, 2010).
